Test results reported in PubChem BioAssay (NCI).
“And” between values parts separate entries of the source, which are not always exact repeats. Equal entries are not always repeated. The panel holds about 83,000 compounds, 20% with a hit somewhere; the sample as a whole holds those more often.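 Single-concentration screen, 48 h exposure, 96-well plates. Endpoint: percent growth. Below 10 = active.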 The source made the active and inactive calls.

What follows are compounds tested on MDA-MB-468 breast (assay: NCI-60 one-dose screen, 48 h (100 = growth as untreated, 0 = no growth, -100 = all killed)). Settings: 10 µM unless noted.

Row | SMILES | growth
1 | C=C(c1ccc(C(=O)O)c(F)c1)c1cc2c(cc1C)C(C)(C)CCC2(C)C | 97.6% (inactive)
2 | CCN(CC)CCN1CNC(=S)NC1 | 99.7% (inactive)
3 | O=C1NC(=S)NC(=O)C1=Cc1cn(Cc2ccccn2)c2ccccc12 | -40.6% (active)
4 | C1=C2CNCC3=Cc4ccc5ccccc5c4OC23Oc2c1ccc1ccccc21 | 50.4% (inactive)
5 | CCOc1ccc(/C=N\N2CCCCCC2)cc1OCC | 111% (inactive)
6 | Cc1ccc(S(=O)(=O)N(CC[C@@H]2C[C@H]2c2cc3ccccc3o2)C(=O)NC2CCCCC2)cc1 | 95.3% (inactive)
7 | Cc1c(N2CCCCC2)[nH]c2ccccc12 | 121% (inactive)
8 | NNC(=O)/C(=C\c1ccc([N+](=O)[O-])cc1)CC(=O)c1ccc(Cl)c(Cl)c1 | 89.2% (inactive)
9 | C=C(C)[C@@H]1CC[C@]2(C(=O)NC(C)=O)CC[C@]3(C)[C@H](CC[C@@H]4[C@@]5(C)CCCNC(C)(C)[C@@H]5CC[C@]43C)[C@@H]12 | -20.3% (active)
10 | CCOC(=O)C1=C(NC)OCC1=O | 90.7% (inactive)
11 | COc1ccc(C(=O)C(C#N)c2cc(OC)c(OC)c(OC)c2)cc1 (stereo not given) | 102% (inactive)
12 | O=C/C=C/c1ccc([N+](=O)[O-])cc1 | 108% (inactive)
13 | Cn1c(O)c(N=NC(=O)c2cc(-c3ccccc3)on2)c2ccccc21 | 107% (inactive)
14 | CCOC(=O)c1c(-c2cc(OC)c(OC)c(OC)c2)csc1N | 50% (inactive)
15 | O=C(Oc1ccccc1)c1ccccc1Cl | 102% (inactive)
16 | O=c1c2cc(F)ccc2sc2c(N3CCNCC3)nc3ccccc3c12 | -41.2% (active)
17 | O=c1ccccc(-c2ccc(-c3ccco3)cc2)c1O | 12.1% (inactive)
18 | COc1ccc(/C=N/C2=C(C#N)C(c3ccc(N(C)C)cc3)c3ccc4ccccc4c3O2)cc1 (stereo not given) | 84.3% (inactive)
19 | CC1(/C=N/NC(N)=S)NC(=O)NC1=O (stereo not given) | 102% (inactive)
20 | Cl.Fc1c[c-]c(-c2ccccn2)c(F)c1.[Pt].c1ccc([PH+](C[PH+](c2ccccc2)c2ccccc2)c2ccccc2)cc1 | -75.7% (active)

Row | SMILES | growth
21 | COc1cccc(N2CCN(CC(=O)N3CCN(c4nnc(-c5ccc(Cl)cc5)c(-c5ccc(Cl)cc5)n4)CC3)CC2)c1 | 76.5% (inactive)
22 | CCCCN1CCCn2c1nc1c2c(=O)n(CCC)c(=O)n1CCC | 101% (inactive)
23 | Cc1csc(-c2nnc(Nc3ccc(Oc4ncccc4-c4ccnc(N)n4)cc3)c3ccccc23)c1 | 41.6% (inactive)
24 | CCNc1cc(S(=O)(=O)O)ccc1C | 97.2% (inactive)
25 | COc1ccc(OC)c(-c2c(C#N)c(-c3ccco3)nc3c2c(-c2ccccc2)nn3-c2ccccc2)c1 | 98.4% (inactive)
26 | CC(C)CCC[C@@H](C)[C@H]1CC[C@H]2[C@@H]3CC=C4c5sc(Nc6cc(C(F)(F)F)cc(C(F)(F)F)c6)nc5CC[C@]4(C)[C@H]3CC[C@]12C | 105% (inactive)
27 | COc1ccc(C(=O)C(O)c2ccc(OC)cc2)cc1 (stereo not given) | 101% (inactive) and 96.3% (inactive)
28 | COc1ccc(S(=O)(=O)Nc2c(/C=C\c3cc(OC)c(OC)c(OC)c3)ccc(OC)c2O)cc1 | 10.9% (inactive)
29 | CCOC(=O)c1c(N)c(C#N)cn1-c1cc(OC)c(OC)c(OC)c1 | 103% (inactive)
30 | Cc1ccc(C(=O)Nc2ccc(CN3CCN(C)CC3)c(C(F)(F)F)c2)cc1C#Cc1cnc2cccnn12 | -85.9% (active)
31 | C#CCN=C[C@]12CC[C@@H](C(=C)C)[C@@H]1[C@H]1CC[C@@H]3[C@@]4(C)CCC(=O)C(C)(C)[C@@H]4CC[C@@]3(C)[C@]1(C)CC2 | 40.3% (inactive)
32 | O=C1N=c2ccccc2=C1c1sc(=Nc2ccccc2)n(Nc2ccccc2)c1O | 123% (inactive)
33 | COc1ccc(C(=O)c2cc(C)c(OC)c(C)c2)c(OC)c1N(C(=O)CCl)C(=O)CCl | 3.62% (active)
34 | O=C(c1ccc(-c2ccccc2)cc1)c1ccc([N+](=O)[O-])cc1 | 108% (inactive)
35 | Cn1cc(-c2nc(N)nnc2-c2c[nH]c3ccc(Br)cc23)c2cc(Br)ccc21 | 6.33% (active)
36 | COc1cc(/C=C2\CCC/C(=C\c3cc(CN4CCCCC4)c(O)c(OC)c3)C2=O)cc(CN2CCCCC2)c1O | 80.4% (inactive)
37 | C#CC(O)c1ccccc1 (stereo not given) | 110% (inactive)
38 | COc1ccc(CNc2c3ccccc3nc3ccccc23)cc1OC | -22.7% (active)
39 | CC(C)(C)CC(N)=O | 101% (inactive)
40 | COc1ccc(OC)c(-c2c(C#N)c(-c3cccs3)nc3c2c(-c2ccccc2)nn3-c2ccccc2)c1 | 104% (inactive)
